# Laboratory results as given in PubChem BioAssay (NCI).
# The panel holds about 83,000 compounds, 20% with a hit somewhere; the sample as a whole holds those more often.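 Step 1: grow cells in 96-well plates. Step 2: add test compound at a single concentration. Step 3: incubate 48 h. Step 4: record percent growth.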 The source made the active and inactive calls. How the source made its calls: active means growth percent below 10; inactive means the rest.
# Test system: HL-60(TB) leukemia
# Assay: NCI-60 one-dose screen, 48 h (100 = growth as untreated, 0 = no growth, -100 = all killed)
# Conditions: 10 µM unless noted
row,SMILES,growth
1,NC(=O)C1(Nc2ccc(Br)cc2)CCCC1,94.8% (inactive)
2,CC(C)(C)c1ccc(O)c(Br)c1,156% (inactive)
3,COC1=CC(c2ccc[nH]2)=N/C1=C\c1[nH]c(C)c(CC(=O)OCc2ccccc2)c1C,-29.2% (active)
4,CN(C)c1ccc([C@@H](C(=O)Nc2cccc([N+](=O)[O-])c2)N(C(=O)c2cc3ccccc3[nH]2)c2cccc([N+](=O)[O-])c2)cc1,97.8% (inactive)
5,C=CC(=O)N[C@@H](Cc1ccc(-c2cc(Cl)cc(Cl)c2)cc1)[C@@H](O)[C@H](O)C(=O)O,95.9% (inactive)
6,O=C1Nc2ccc(Cl)cc2/C1=N/c1nc(-c2ccc(F)cc2)cs1,-36.7% (active)
7,COc1cc(/C=C/C(=O)N2CCC=CC2=O)cc(OC)c1OC,-13.1% (active)
8,CCN1/C(=C/C(C)=C/c2sc3ccc4ccccc4c3[n+]2CC)Sc2ccc3ccccc3c21,-52.1% (active)
9,NC(=N\N=C/c1ccc(Cl)cc1Cl)/C(N)=N\N=C/c1ccc(Cl)cc1Cl,79.7% (inactive)
10,COc1cc2oc(-c3ccc(NC(=O)c4ccccc4)cc3)cc(=O)c2c(OC)c1OC,100% (inactive)
11,O=S(=O)(OCCO)c1ccccc1,107% (inactive)
12,COc1ccc(C2=C/C(=C\c3ccc(Cl)cc3)C(=O)NN2C(=S)NN)cc1,93.3% (inactive)
13,COc1ccc(/C=C(\C#N)n2nnc3cc(Cl)ccc32)cc1,-6.14% (active)
14,O=C1CN2CCC1C/C2=C\c1ccnc2c(Cl)cccc12 (stereo unspecified),91.8% (inactive)
15,N#Cc1c2c(nc3n[nH]c(N)c13)CCCC2,87.3% (inactive)
16,C=C(C)[C@H]1CC/C(C)=C/CC[C@]2(C)O[C@H]2CC/C(COC(=O)[C@@H](OC(C)=O)[C@H](NC(=O)c2ccccc2)c2ccccc2)=C\[C@@H]1O,91% (inactive)
17,CC/C(=C(/c1ccc(OCCN(C)C)cc1)c1ccc(OC(=O)CCCCC(=O)c2c(C)[nH]c(/C=C3\N=C(c4ccc[nH]4)C=C3OC)c2C)cc1)c1ccccc1,82.2% (inactive)
18,Cc1ccccc1CCO,100% (inactive)
19,Fc1ccc(Nc2nc(Nc3ccc(-c4nc5ccccc5[nH]4)cc3)c3cn[nH]c3n2)cc1,91.4% (inactive)
20,COc1ccc2nc3ccccc3c(NCCNCC(C)O)c2c1 (stereo unspecified),14.2% (inactive)
21,O=c1c2cc(F)cc(Cl)c2sc2c(Cl)nc3ccccc3c12,115% (inactive)
22,CCC1S/C(=N\N=C(/C)c2cccs2)N(c2ccccc2)C1=O (stereo unspecified),59.2% (inactive)
23,COc1ccc(/C=C/C(=O)c2ccc(Nc3nc(Nc4ccc(F)cc4)nc(Nc4ccc(Cl)cc4)n3)cc2)cc1,-0.226% (active)
24,COc1ccc(/C=C/C(c2cc(OC)c(OC)c(OC)c2)n2cncn2)cc1 (stereo unspecified),-17.9% (active)
25,O=C1Nc2ccccc2C2c3cccn3-c3ccccc3N12 (stereo unspecified),86.1% (inactive)
26,O=c1[nH]nc(-c2ccc(Br)cc2)cc1Cc1ccc(O)cc1,85.4% (inactive)
